Whole data set: some 33,000 sequences, median “E-score (-0.5 to 0.5)” near -0.035, cut for the highest 2% near 0.34. The sample holds the highest values, similar sequences and a random draw of the others, so the mix is not that of the screen.

This test has as its target T1, Mot3 (UniProt P54785).
T1 sequence: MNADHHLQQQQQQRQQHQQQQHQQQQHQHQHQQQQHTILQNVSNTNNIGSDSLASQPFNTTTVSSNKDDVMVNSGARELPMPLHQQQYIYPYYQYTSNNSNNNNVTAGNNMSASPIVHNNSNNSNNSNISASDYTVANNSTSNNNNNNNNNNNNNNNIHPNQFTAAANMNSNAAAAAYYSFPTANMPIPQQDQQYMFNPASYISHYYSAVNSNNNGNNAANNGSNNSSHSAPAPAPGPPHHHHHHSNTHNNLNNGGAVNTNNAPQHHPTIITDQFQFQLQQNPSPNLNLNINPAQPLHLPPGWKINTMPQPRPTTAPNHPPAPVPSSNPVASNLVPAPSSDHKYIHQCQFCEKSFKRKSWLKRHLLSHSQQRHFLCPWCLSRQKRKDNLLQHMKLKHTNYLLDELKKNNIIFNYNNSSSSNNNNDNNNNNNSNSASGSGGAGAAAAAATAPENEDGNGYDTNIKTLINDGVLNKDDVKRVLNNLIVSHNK
Description: PBM E-score (8-mer binding enrichment) (E-score (-0.5 to 0.5)); higher = stronger / more preferred TF binding. As to conditions: protein concentration: 200 nM; construct: GST-full length. The method, boiled down: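 Universal all-10-mer Agilent arrays, fresh or stripped once, were converted to double-stranded form by primer extension. GST-tagged yeast transcription factors from PURExpress in vitro transcription/translation, full-length or DNA-binding domain only, were applied at about 100-200 nM and detected with fluorescent anti-GST. After masliner normalisation, the Universal PBM Analysis Suite scored each ungapped eight-base word together with its reverse complement by E-score.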
Take AAGGAAAC: the “PBM E-score” value came to 0.423.

On to AGGAACGC, for which the “PBM E-score” value worked out at 0.451.

For CATGTAGA, the “PBM E-score” value was 0.39.

Consider ATCCTGCG, for which the “PBM E-score” value was found to be 0.0225.

Consider CCAGCTTC, for which the “PBM E-score” value is -0.187.

Regarding GGTAGGTA, the “PBM E-score” value came to 0.269.

With ATCAGGTA, the “PBM E-score” value is 0.256.

With TACATGGA, the “PBM E-score” value stood at 0.346.

For the sequence CTGAGCCC, the “PBM E-score” value was -0.191.

Consider GATGTTAA, for which the “PBM E-score” value is 0.268.

As for TAAAGGCA, the “PBM E-score” value turned out to be 0.481.

With CACAGGTC, the “PBM E-score” value worked out at -0.272.

Take CAACATGA: the “PBM E-score” value amounted to 0.352.

Regarding CCCATGGA, the “PBM E-score” value was found to be -0.187.

As to AGCGTGTG, the “PBM E-score” value amounted to 0.147.

Take ACAAGGAA: the “PBM E-score” value came to 0.263.

As to CGTTTGTC, the “PBM E-score” value amounted to -0.0445.

Regarding AGAAGGTG, the “PBM E-score” value is -0.0242.

Turning to CTTGATAC, the “PBM E-score” value is 0.00505.

For GCGTGTGA, the “PBM E-score” value is 0.177.

As for ACCGGTTC, the “PBM E-score” value came to -0.148.

In the case of ACCCATAA, the “PBM E-score” value was found to be -0.196.

Take GGGGGGAC: the “PBM E-score” value came to -0.254.

For GAAGGCCA, the “PBM E-score” value is -0.0342.

CGCCACTA: the “PBM E-score” value was found to be -0.196.

For the sequence CTGGCCCC, the “PBM E-score” value was determined as -0.215.

As to AAGTAGGG, the “PBM E-score” value worked out at -0.08.

For TGTGTAAA, the “PBM E-score” value is 0.416.

Take TAAGGATA: the “PBM E-score” value stood at -0.102.

As for CGGCAATA, the “PBM E-score” value is 0.0917.

As for ATCTACCG, the “PBM E-score” value is -0.115.

Regarding AGGCACCC, the “PBM E-score” value turned out to be 0.491.

As to AGAAGGAG, the “PBM E-score” value was found to be -0.107.

With CACCAGAG, the “PBM E-score” value is -0.0278.

On to CGTGTTCA, for which the “PBM E-score” value amounted to 0.273.

On to CTAGGTAA, for which the “PBM E-score” value was 0.182.

As to TACATGAA, the “PBM E-score” value was 0.375.

In the case of ACGTCCAG, the “PBM E-score” value was -0.0677.

For ATCAGCCC, the “PBM E-score” value was -0.272.

Regarding ATTCCATG, the “PBM E-score” value is 0.0576.

Regarding CTTAACAC, the “PBM E-score” value was determined as 0.333.

As for AAGGTATA, the “PBM E-score” value was 0.113.

For ACATGATA, the “PBM E-score” value came to 0.35.

Consider AGAATCAC, for which the “PBM E-score” value stood at -0.211.

For ACAAAAGA, the “PBM E-score” value came out at 0.166.

For AGGCATAG, the “PBM E-score” value was 0.274.

TGATCCAA: the “PBM E-score” value is -0.071.

For GCTGTGAA, the “PBM E-score” value came to 0.0424.

Consider CAGGCTCC, for which the “PBM E-score” value is 0.28.

In the case of AGGAACAC, the “PBM E-score” value was determined as 0.404.

Turning to GAACATAA, the “PBM E-score” value was 0.0111.

In the case of TAATGTCA, the “PBM E-score” value was 0.139.

CCCGCTTC: the “PBM E-score” value was -0.191.

As for CGGAAAAC, the “PBM E-score” value amounted to 0.0409.

As for AGCTACAG, the “PBM E-score” value was -0.0877.

As for CCAACTCC, the “PBM E-score” value amounted to -0.135.

With ATTAGGCG, the “PBM E-score” value was found to be -0.0797.

On to CCCGTGGA, for which the “PBM E-score” value came to -0.314.

For the sequence ACCTTGTA, the “PBM E-score” value is 0.338.

Regarding AGCTGATC, the “PBM E-score” value was found to be -0.17.

As to CCAGGAGC, the “PBM E-score” value was -0.247.

With ACGGTACG, the “PBM E-score” value was -0.0434.

In the case of GACTCCAC, the “PBM E-score” value is -0.34.

With ATGCAAGG, the “PBM E-score” value is -0.116.

As to AGTAGGCC, the “PBM E-score” value is -0.1.

GCCCAACA: the “PBM E-score” value is 0.146.

On to CAACTGAG, for which the “PBM E-score” value came out at 0.00667.

Regarding CAGGCTCA, the “PBM E-score” value turned out to be 0.392.

For CTAGGTAC, the “PBM E-score” value was 0.26.

Regarding ACTGGCTG, the “PBM E-score” value turned out to be -0.261.

For the sequence GAATACTC, the “PBM E-score” value is -0.0747.

Take TAGGGAAA: the “PBM E-score” value was -0.0198.

Turning to CGGCACGA, the “PBM E-score” value is 0.00099.

Turning to AATTGCCC, the “PBM E-score” value was 0.0147.

CAAAGAAC: the “PBM E-score” value turned out to be 0.197.

On to CTCTACAC, for which the “PBM E-score” value worked out at 0.223.

Regarding CGTTACAC, the “PBM E-score” value was 0.274.

With ATAGGTAA, the “PBM E-score” value worked out at 0.356.

AGTAGGCA: the “PBM E-score” value came to 0.481.

In the case of GCATGTAC, the “PBM E-score” value was 0.321.

With CAGGTAAC, the “PBM E-score” value was 0.39.

On to GATTACAC, for which the “PBM E-score” value is 0.419.

CAGGTCGC: the “PBM E-score” value was -0.225.

Regarding CCTTCAAC, the “PBM E-score” value turned out to be 0.247.

Turning to CAACAGTC, the “PBM E-score” value was determined as -0.167.

Regarding AATTTCCG, the “PBM E-score” value is -0.0949.

For the origin of these results see the supplement of paper PMC3334620.
